Assay results taken from the supplement of paper PMC10849652.
About 7,900 targets were measured; listed, in parts, are those with a hit and a random draw of the rest. About 0.6% of all pairs of compound and target were hits.

Tests used:
Experiment in all cases: log2 fold change, soluble protein after heating vs DMSO (PISA); higher = thermal stabilisation; K562 cells, 10 uM, 30 min; active = over 0.2 and 3.5 SD of the protein, either way, in both replicates (recomputed)
IRAK-1-4 Inhibitor I = compound: C1COCCN1CCN2C3=CC=CC=C3N=C2NC(=O)C4=CC(=CC=C4)[N+](=O)[O-] [IRAK-1-4 Inhibitor I]
Procedure, shortened: (§1)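 Quantification of soluble protein used TMTpro 16plex LC-MS/MS, with channel sums equalised. Samples were the supernatant after 21,000xg for 90 min of pooled aliquots from K562 cells (2×10^6 cells/mL) treated with 10 μM compound for 30 min, heated for 3 min over 48°C-58°C, and extracted in PBS with 0.5% NP-40 at 4°C. Values, from duplicates, describe thermal stability against control samples on a log2 fold-change scale.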

ibrutinib = compound: C=CC(=O)N1CCC[C@@H](n2nc(-c3ccc(Oc4ccccc4)cc3)c3c(N)ncnc32)C1 [ibrutinib]
Procedure, shortened: as §1

[1] = compound: CC(=O)c1cnc2ccc(-c3cc(Cl)c(O)c(Cl)c3)nc2c1N[C@H]1CC[C@H](CN(C)C)CC1
Procedure, shortened: as §1

ralimetinib = compound: CC(C)(C)Cn1c(N)nc2ccc(-c3[nH]c(C(C)(C)C)nc3-c3ccc(F)cc3)nc21 [ralimetinib]
Procedure, shortened: as §1

[2] = compound: CC(C)(O)CC(=O)NCCn1ccc2ncnc(Nc3ccc(Oc4cccc(C(F)(F)F)c4)c(Cl)c3)c21
Procedure, shortened: as §1

[3] = compound: CC(C)C1=C2N=C(C=C(N2N=C1)NCC3=CC=CC=C3)NCCCCCCN
Procedure, shortened: as §1

[4] = compound: CC(C)C[C@@H](C=O)NC(=O)[C@H](CC(C)C)NC(=O)[C@H](CC(C)C)NC(=O)OCc1ccccc1
Procedure, shortened: as §1

pinometostat = compound: CC(C)N(C[C@H]1O[C@@H](n2cnc3c(N)ncnc32)[C@H](O)[C@@H]1O)[C@H]1C[C@@H](CCc2nc3cc(C(C)(C)C)ccc3[nH]2)C1 [pinometostat]
Procedure, shortened: as §1

[5] = compound: CC1=C(C(CC(=O)N1)C2=CC=C(C=C2)C(F)(F)F)C(=O)NC3=C(C=C4C(=C3)C=NN4)F
Procedure, shortened: as §1

[6] = compound: CC1=C(C2=C(C=C1)C(=O)C3=CC=CC=C3N2CCCN)C
Procedure, shortened: as §1

[7] = compound: CC1=C(C=C(C=C1)NC(=O)C2=CC(=CC=C2)C(C)(C)C#N)NC3=CC4=C(C=C3)N=CN(C4=O)C
Procedure, shortened: as §1

[8] = compound: CC1=C(C=C(C=C1)NC(=O)C2=CC(=CC=C2)N(C)C)NC(=O)C3=CC=C(C=C3)O
Procedure, shortened: as §1

[9] = compound: CC1=CC=C(C=C1)SC2=C3C=C(SC3=CN=C2)C(=O)N
Procedure, shortened: as §1

[10] = compound: CC1=NC(=CC=C1)C2=C(N=C(N2)C(C)(C)C)C3=CC4=NC=CN=C4C=C3
Procedure, shortened: as §1

Nexturastat A = compound: CCCCN(Cc1ccc(C(=O)NO)cc1)C(=O)Nc1ccccc1 [Nexturastat A]
Procedure, shortened: as §1

vemurafenib = compound: CCCS(=O)(=O)Nc1ccc(F)c(C(=O)c2c[nH]c3ncc(-c4ccc(Cl)cc4)cc23)c1F [vemurafenib]
Procedure, shortened: as §1

[11] = compound: CCCS(=O)(=O)Nc1ccc(F)c(C(=O)c2c[nH]c3ncc(Cl)cc23)c1F
Procedure, shortened: as §1

[12] = compound: CCCc1cc(C)[nH]c(=O)c1CNC(=O)c1cc(-c2ccnc(N3CCN(C)CC3)c2)cc2c1cnn2C(C)C
Procedure, shortened: as §1

givinostat = compound: CCN(CC)Cc1ccc2cc(COC(=O)Nc3ccc(C(=O)NO)cc3)ccc2c1 [givinostat]
Procedure, shortened: as §1

barasertib = compound: CCN(CCCOc1ccc2c(Nc3cc(CC(=O)Nc4cccc(F)c4)[nH]n3)ncnc2c1)CCOP(=O)(O)O [barasertib]
Procedure, shortened: as §1

Measured: log2 fold change

SREK1 isoform 2 (UniProt Q8WXA9)
inactive: IRAK-1-4 Inhibitor I -0.245 | ibrutinib -0.006 | ralimetinib 0.036 | [2] 0.026 | [3] -0.36 | [4] 0.005 | pinometostat 0.11 | [5] 0.022 | [6] 0.08 | [7] -0.335 | [8] -0.083 | [9] 0 | [10] 0.045 | Nexturastat A 0.108 | vemurafenib 0.019 | [11] 0.096 | [12] -0.069 | givinostat 0.062 | barasertib -0.057
active: [1] -0.497

SNRNP40 (UniProt Q96DI7)
active: [6] 1.03
inactive: IRAK-1-4 Inhibitor I -0.016 | ibrutinib 0.045 | [1] 0.068 | ralimetinib -0.026 | [2] 0.086 | [3] 0.177 | [4] 0.038 | pinometostat -0.019 | [5] -0.1 | [7] 0.01 | [8] 0.001 | [9] -0.06 | [10] -0.023 | Nexturastat A 0 | vemurafenib -0.027 | [11] -0.046 | [12] -0.037 | givinostat -0.035 | barasertib -0.04

SURF2 (UniProt Q15527)
active: [6] -0.238
inactive: IRAK-1-4 Inhibitor I 0.071 | ibrutinib 0.004 | [1] -0.043 | ralimetinib -0.117 | [2] -0.014 | [3] 0.131 | [4] 0.022 | pinometostat 0.01 | [5] -0.036 | [7] 0.022 | [8] -0.007 | [9] 0.035 | [10] -0.027 | Nexturastat A 0.033 | vemurafenib -0.037 | [11] -0.002 | [12] -0.029 | givinostat 0.013 | barasertib 0.035

TBC1D23 (UniProt Q9NUY8)
UniProt Q9NUY8, sequence (Q9NUY8 whole entry, looked up): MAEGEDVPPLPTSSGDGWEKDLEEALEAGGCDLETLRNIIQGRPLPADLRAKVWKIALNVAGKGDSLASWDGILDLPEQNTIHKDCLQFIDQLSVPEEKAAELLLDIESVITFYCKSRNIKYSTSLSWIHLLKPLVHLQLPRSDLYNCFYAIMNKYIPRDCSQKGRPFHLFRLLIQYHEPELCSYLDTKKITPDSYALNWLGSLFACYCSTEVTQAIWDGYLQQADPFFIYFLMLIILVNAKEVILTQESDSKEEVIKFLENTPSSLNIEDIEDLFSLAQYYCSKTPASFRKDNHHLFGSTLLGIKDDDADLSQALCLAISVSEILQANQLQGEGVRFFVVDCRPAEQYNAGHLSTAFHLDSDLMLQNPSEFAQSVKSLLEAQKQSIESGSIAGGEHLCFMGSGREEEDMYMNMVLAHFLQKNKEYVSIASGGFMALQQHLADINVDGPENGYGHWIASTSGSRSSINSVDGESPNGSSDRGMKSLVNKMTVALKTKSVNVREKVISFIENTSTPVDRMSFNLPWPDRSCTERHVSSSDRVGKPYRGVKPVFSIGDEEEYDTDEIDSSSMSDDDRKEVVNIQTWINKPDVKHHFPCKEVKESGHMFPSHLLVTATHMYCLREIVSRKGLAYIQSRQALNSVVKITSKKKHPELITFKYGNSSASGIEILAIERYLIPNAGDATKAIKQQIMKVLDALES
active: [3] -0.45
inactive: IRAK-1-4 Inhibitor I 0.062 | ibrutinib -0.02 | [1] -0.067 | ralimetinib 0.002 | [2] -0.098 | [4] 0.071 | pinometostat -0.046 | [5] 0.055 | [6] 0.01 | [7] 0.029 | [8] -0.038 | [9] 0.005 | [10] 0.005 | Nexturastat A -0.071 | vemurafenib 0.035 | [11] 0.034 | [12] -0.074 | givinostat 0.006 | barasertib 0.041

SNRNP27 (UniProt Q8WVK2)
UniProt Q8WVK2, sequence (Q8WVK2 whole entry, looked up): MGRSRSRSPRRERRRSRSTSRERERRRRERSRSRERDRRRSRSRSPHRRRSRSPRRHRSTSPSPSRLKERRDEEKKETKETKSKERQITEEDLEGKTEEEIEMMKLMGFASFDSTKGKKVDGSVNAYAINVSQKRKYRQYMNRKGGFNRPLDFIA
inactive: IRAK-1-4 Inhibitor I 0.033 | ibrutinib 0.002 | [1] -0.03 | ralimetinib -0.118 | [2] 0.018 | [3] 0.035 | [4] 0.054 | pinometostat -0.04 | [5] 0.082 | [6] -0.043 | [7] -0.015 | [8] -0.006 | [9] -0.008 | [10] 0.007 | Nexturastat A -0.02 | vemurafenib -0.031 | [11] -0.021 | [12] -0.361 | givinostat -0.032 | barasertib -0.039

SRRM2 (UniProt Q9UQ35)
inactive: IRAK-1-4 Inhibitor I -0.074 | ibrutinib -0.015 | [1] -0.326 | ralimetinib 0.063 | [2] 0.01 | [3] -0.258 | [4] 0.002 | pinometostat 0.005 | [5] -0.005 | [6] -0.181 | [7] -0.022 | [8] 0.01 | [9] -0.067 | [10] 0.147 | Nexturastat A 0.156 | vemurafenib 0.068 | [11] 0.007 | [12] 0.01 | givinostat 0.082 | barasertib -0.041

SUMO1 (UniProt P63165)
UniProt P63165, sequence (P63165 whole entry, looked up): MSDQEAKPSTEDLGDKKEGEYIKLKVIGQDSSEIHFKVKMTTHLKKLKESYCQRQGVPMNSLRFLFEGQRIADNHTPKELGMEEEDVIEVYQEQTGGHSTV
inactive: IRAK-1-4 Inhibitor I -0.079 | ibrutinib -0.007 | [1] -0.077 | ralimetinib 0.053 | [2] 0.139 | [3] -0.065 | [4] 0.01 | pinometostat 0.022 | [5] 0.042 | [6] -0.125 | [7] -0.064 | [8] -0.045 | [9] 0.4 | [10] 0.024 | Nexturastat A -0.142 | vemurafenib -0.051 | [12] -0.071 | givinostat -0.172 | barasertib -0.055
active: [11] 0.657

SNX9 (UniProt Q9Y5X1)
UniProt Q9Y5X1, sequence (Q9Y5X1 whole entry, looked up): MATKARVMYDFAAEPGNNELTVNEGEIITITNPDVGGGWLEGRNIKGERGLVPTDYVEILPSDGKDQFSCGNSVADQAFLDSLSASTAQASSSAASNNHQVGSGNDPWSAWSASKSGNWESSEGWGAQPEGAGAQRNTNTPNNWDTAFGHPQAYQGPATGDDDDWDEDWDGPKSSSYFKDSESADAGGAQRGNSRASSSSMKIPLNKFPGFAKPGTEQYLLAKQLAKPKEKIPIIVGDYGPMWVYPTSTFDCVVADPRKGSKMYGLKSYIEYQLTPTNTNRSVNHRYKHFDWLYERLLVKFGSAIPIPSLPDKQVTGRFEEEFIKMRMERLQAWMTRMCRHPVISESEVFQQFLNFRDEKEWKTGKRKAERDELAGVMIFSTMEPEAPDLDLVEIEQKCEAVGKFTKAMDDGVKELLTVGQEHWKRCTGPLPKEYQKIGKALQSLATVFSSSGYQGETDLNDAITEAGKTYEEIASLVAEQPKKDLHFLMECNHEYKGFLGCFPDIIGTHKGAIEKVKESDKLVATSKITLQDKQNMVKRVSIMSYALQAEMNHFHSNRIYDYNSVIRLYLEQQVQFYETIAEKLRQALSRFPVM
inactive: IRAK-1-4 Inhibitor I -0.011 | ibrutinib 0.025 | [1] -0.043 | ralimetinib 0.005 | [2] 0.002 | [3] 0.014 | [4] 0.029 | pinometostat 0.04 | [5] 0.024 | [6] 0.02 | [7] 0.018 | [8] -0.031 | [9] -0.002 | [10] 0.03 | Nexturastat A 0.048 | vemurafenib 0.006 | [11] 0.041 | [12] -0.027 | givinostat -0.099 | barasertib 0.007

SLC29A3 (UniProt Q9BZD2)
inactive: IRAK-1-4 Inhibitor I 0.01 | ibrutinib 0.064 | [1] 0.04 | ralimetinib -0.025 | [2] 0.088 | [3] -0.283 | [4] 0.011 | pinometostat 0.02 | [5] -0.046 | [6] -0.148 | [7] 0.005 | [8] -0.023 | [9] 0.089 | [10] 0 | Nexturastat A 0.124 | vemurafenib -0.097 | [11] -0.128 | [12] 0.017 | givinostat 0.005 | barasertib -0.016

SLC27A1 (UniProt Q6PCB7)
UniProt Q6PCB7, sequence (Q6PCB7 whole entry, looked up): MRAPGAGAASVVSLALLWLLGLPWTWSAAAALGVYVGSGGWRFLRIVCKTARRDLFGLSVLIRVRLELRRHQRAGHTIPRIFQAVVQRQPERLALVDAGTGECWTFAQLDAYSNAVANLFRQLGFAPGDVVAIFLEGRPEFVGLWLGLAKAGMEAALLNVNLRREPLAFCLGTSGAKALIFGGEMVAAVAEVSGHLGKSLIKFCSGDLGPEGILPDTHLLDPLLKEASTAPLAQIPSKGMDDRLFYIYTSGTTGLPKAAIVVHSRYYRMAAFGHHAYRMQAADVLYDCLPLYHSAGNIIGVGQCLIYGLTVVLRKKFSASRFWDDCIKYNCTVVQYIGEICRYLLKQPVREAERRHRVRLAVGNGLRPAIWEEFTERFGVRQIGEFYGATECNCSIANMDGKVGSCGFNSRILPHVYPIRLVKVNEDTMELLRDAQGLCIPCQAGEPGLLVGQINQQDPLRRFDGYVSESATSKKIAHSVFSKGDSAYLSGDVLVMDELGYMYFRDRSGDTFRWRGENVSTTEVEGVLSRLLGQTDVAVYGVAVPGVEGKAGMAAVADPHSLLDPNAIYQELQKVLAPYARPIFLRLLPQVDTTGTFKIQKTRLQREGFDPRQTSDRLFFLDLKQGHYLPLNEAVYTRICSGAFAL
inactive: IRAK-1-4 Inhibitor I 0.052 | ibrutinib 0.064 | [1] -0.05 | ralimetinib 0.001 | [2] 0.117 | [3] -0.035 | [4] -0.04 | pinometostat -0.034 | [5] 0.195 | [6] 0.04 | [7] -0.186 | [8] 0.036 | [9] -0.046 | [10] 0.12 | Nexturastat A -0.061 | vemurafenib -0.109 | [11] -0.008 | [12] -0.01 | givinostat 0.049 | barasertib 0.043

TARS2 (UniProt Q9BW92)
UniProt Q9BW92, sequence (Q9BW92 whole entry, looked up): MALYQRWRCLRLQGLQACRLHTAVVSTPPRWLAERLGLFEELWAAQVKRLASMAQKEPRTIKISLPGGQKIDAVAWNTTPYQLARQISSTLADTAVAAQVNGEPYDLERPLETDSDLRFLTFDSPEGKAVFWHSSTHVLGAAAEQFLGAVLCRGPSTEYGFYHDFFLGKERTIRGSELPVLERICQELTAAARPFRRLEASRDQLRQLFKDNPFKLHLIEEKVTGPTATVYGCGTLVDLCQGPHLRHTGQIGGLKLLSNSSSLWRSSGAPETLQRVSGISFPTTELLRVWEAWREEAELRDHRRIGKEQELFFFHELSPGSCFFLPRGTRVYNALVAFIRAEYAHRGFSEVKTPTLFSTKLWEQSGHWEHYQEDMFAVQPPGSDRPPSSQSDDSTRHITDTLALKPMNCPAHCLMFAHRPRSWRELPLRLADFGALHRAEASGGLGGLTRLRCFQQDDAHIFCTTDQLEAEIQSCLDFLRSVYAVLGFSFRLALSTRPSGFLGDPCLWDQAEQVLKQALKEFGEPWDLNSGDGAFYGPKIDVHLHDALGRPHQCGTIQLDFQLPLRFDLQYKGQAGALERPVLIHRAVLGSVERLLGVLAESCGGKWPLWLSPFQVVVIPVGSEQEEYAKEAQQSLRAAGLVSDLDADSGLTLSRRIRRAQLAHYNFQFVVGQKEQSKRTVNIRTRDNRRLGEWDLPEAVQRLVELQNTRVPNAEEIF
active: [3] -0.219 | givinostat -0.245
inactive: IRAK-1-4 Inhibitor I -0.076 | ibrutinib -0.043 | [1] 0.009 | ralimetinib -0.029 | [2] -0.078 | [4] 0.069 | pinometostat -0.022 | [5] 0.036 | [6] 0.054 | [7] -0.027 | [8] 0.022 | [9] 0.021 | [10] 0.078 | Nexturastat A -0.201 | vemurafenib 0.008 | [11] 0.027 | [12] -0.013 | barasertib 0.028

TBC1D10B (UniProt Q4KMP7)
UniProt Q4KMP7, sequence (Q4KMP7 whole entry, looked up): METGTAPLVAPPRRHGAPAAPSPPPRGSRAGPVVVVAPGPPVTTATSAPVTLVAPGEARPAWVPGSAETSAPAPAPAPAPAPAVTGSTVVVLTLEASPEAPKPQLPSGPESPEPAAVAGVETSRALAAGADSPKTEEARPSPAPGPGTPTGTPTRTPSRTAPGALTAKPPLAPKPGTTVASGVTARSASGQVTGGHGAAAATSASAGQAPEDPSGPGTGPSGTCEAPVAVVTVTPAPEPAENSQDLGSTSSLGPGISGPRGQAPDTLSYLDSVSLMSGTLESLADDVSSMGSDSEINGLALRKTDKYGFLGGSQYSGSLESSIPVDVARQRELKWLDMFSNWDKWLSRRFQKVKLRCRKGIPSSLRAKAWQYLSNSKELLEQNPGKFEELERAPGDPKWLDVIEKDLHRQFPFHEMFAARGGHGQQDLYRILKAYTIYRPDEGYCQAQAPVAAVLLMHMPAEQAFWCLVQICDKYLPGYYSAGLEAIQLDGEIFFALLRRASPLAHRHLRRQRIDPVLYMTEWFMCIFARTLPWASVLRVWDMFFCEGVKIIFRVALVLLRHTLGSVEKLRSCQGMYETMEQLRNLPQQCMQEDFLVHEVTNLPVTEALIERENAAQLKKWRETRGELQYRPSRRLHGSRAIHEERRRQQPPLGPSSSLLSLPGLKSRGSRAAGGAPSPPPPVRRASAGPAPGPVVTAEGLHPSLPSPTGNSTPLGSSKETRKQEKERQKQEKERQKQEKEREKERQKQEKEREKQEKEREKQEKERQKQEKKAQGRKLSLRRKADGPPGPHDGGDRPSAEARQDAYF
inactive: IRAK-1-4 Inhibitor I -0.001 | ibrutinib 0.025 | ralimetinib 0.009 | [2] -0.006 | [3] -0.027 | [4] 0.021 | pinometostat 0.063 | [5] -0.015 | [6] 0.057 | [7] -0.019 | [8] 0.015 | [9] 0.025 | [10] 0 | Nexturastat A -0.051 | vemurafenib 0.004 | [11] 0.048 | [12] 0.014 | givinostat 0.018 | barasertib 0.01
active: [1] -0.342

SOAT1 (UniProt P35610)
UniProt P35610, sequence (P35610 whole entry, looked up): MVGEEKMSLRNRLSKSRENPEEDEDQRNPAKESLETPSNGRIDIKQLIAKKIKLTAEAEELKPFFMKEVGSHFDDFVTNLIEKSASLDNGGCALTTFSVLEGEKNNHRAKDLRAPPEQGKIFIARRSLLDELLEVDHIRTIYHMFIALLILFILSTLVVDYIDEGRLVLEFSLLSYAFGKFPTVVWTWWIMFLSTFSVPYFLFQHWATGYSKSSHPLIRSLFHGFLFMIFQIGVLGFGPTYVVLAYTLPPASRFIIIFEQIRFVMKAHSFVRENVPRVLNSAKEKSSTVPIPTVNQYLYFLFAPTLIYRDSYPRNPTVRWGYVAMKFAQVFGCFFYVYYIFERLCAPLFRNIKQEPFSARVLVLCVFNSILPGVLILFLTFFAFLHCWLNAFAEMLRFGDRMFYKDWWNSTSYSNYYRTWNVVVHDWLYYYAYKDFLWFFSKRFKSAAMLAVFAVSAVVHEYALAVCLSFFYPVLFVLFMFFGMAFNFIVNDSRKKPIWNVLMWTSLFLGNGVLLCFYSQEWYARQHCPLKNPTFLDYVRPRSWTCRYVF
inactive: IRAK-1-4 Inhibitor I 0.1 | ibrutinib -0.008 | [1] -0.031 | ralimetinib 0.031 | [2] -0.04 | [3] -0.014 | [4] 0.303 | pinometostat -0.017 | [5] -0.041 | [6] 0.053 | [7] 0.259 | [8] -0.044 | [9] 0.038 | [10] -0.03 | Nexturastat A 0.002 | vemurafenib -0.036 | [11] -0.015 | [12] -0.137 | givinostat 0.152 | barasertib 0.001

SMARCE1 (UniProt Q969G3)
UniProt Q969G3, sequence (Q969G3 whole entry, looked up): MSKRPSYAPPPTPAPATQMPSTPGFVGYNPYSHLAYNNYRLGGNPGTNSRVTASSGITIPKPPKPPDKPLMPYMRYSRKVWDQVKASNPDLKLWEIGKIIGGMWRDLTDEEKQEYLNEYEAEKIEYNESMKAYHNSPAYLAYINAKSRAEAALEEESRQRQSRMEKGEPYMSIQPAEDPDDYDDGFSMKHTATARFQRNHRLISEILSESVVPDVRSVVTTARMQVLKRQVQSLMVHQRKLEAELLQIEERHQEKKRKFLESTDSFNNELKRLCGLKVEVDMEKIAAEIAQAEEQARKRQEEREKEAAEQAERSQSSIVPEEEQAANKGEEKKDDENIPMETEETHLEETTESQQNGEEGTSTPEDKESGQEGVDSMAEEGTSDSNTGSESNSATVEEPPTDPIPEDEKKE
inactive: IRAK-1-4 Inhibitor I -0.29 | ibrutinib 0.185 | [1] -0.006 | ralimetinib 0.163 | [2] -0.043 | [3] -0.128 | [4] -0.037 | pinometostat -0.031 | [5] 0.21 | [6] -0.091 | [7] -0.025 | [8] -0.058 | [9] -0.003 | [10] 0.074 | Nexturastat A 0.121 | vemurafenib -0.123 | [11] 0.085 | [12] -0.522 | givinostat 0.028 | barasertib 0.042

SNRPD3 (UniProt P62318)
UniProt P62318, sequence (P62318 whole entry, looked up): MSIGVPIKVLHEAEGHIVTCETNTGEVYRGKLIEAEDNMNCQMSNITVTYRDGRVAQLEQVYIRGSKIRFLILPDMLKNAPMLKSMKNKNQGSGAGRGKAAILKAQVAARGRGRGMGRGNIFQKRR
inactive: IRAK-1-4 Inhibitor I 0.002 | ibrutinib -0.006 | [1] 0.067 | ralimetinib -0.022 | [2] 0.208 | [3] 0.162 | [4] 0.017 | pinometostat 0.027 | [5] -0.008 | [6] 0.022 | [7] -0.03 | [8] 0.031 | [9] -0.048 | [10] -0.079 | Nexturastat A -0.023 | vemurafenib -0.015 | [11] -0.102 | [12] -0.126 | givinostat 0 | barasertib -0.039

TIMM10 (UniProt P62072)
UniProt P62072, sequence (P62072 whole entry, looked up): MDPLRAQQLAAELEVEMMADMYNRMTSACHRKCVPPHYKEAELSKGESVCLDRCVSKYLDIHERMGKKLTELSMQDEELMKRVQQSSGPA
inactive: IRAK-1-4 Inhibitor I -0.06 | ibrutinib 0.024 | [1] -0.041 | ralimetinib -0.145 | [2] -0.026 | [3] 0.047 | [4] -0.09 | pinometostat -0.078 | [5] 0.031 | [6] 0.174 | [7] 0.031 | [8] -0.078 | [9] 0.018 | [10] 0.045 | Nexturastat A -0.124 | vemurafenib 0.058 | [11] -0.093 | [12] -0.049 | givinostat -0.05 | barasertib 0.022
